Yeast superoxide = yeast age-related superoxide inhibition as caloric restriction mimetic; AID 2690; S. cerevisiae aged cells, superoxide DHE fluorescence; hits give low values; superoxide response (% of plate mean), % at 10 µM; 0.18% of 330,000 active;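 active = superoxide response under a set limit, about three screen SD below normal, cut at about 65% in these data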;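 also: yeast aged for seven days with compound at 30 °C before DHE staining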
V-ATPase pH = regulators of yeast V-ATPase proton transport; S. cerevisiae, pHLuorin cytosolic pH fluorescence; response, % at 10 µM; 0.37% of 350,000 active; AID 504577; in the data active = response mostly above about 7.3%, no sharp cut-off; inactive = mostly below about 5.4%; also: actives read high
pCIP destab = lowers stability of the mouse p/CIP coactivator protein. Q05BA5. F442A p/CIP-EGFP cells, EGFP fluorescence, 16 h. decrease of EGFP signal, % at 10 µM. 0.01% of 290,000 active. AID 1984;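 active = EGFP signal decrease of at least 30% at 10 µM or well 3 SD below plate mean, unless failing retest; inactive = the rest, including hits failing retest or dose response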
H9c2 protect = modulators protecting cardiomyocytes from myocardial damage | 0.63% of 360,000 active | protection from H2O2 cell death, % at 20 µM | H9c2 cardiomyocytes, H2O2 injury protection, ATPLite, 2 h;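 active = compounds giving at least 50% protection of heart cells from peroxide-induced death in the single-dose screen, raw or plate-pattern-corrected value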
HSV augment = HSV replication enhancement; HSV replication augmentation in cells, fold increase; maximum fold increase; 0.005% of 220,000 active; AID 1956; in the data active = maximum fold increase above about 1.5; tested in PC3 cells
beta cell repl = induces beta-cell replication in MIN6 cells. MIN6 cells proliferation, ATPlite luminescence, 48 h; cells starved in 0.2% serum; 100% = growth in 10% serum. proliferation, % at 10 µM. 0.29% of 330,000 active. AID 2380;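 active = compounds whose signal lies at least 3.5 SD above the mean of all wells on their plate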
V-ATPase pH SP = modulates yeast V-ATPase proton transport; S. cerevisiae pHLuorin cytosolic pH; 2% of 980 active; AID 602197; response, % at 10 µM; shares compounds with V-ATPase pH; in the data active = response above about 24%
Numbers stand for hits; i = inactive; nt = not tested or not shown. Most compounds without a hit are left out; they make up all but 1.4% or so of the library.

SMILES	Yeast superoxide	V-ATPase pH	pCIP destab	H9c2 protect	HSV augment	beta cell repl	V-ATPase pH SP
O=C(CSc1nc2[nH]ncc2c(=O)[nH]1)Nc1ccc(Cl)cc1	i	i	nt	i	nt	i	nt
CCCCC(=O)Nc1ccc(C(=O)NN2C(=O)c3ccccc3C2=O)cc1	i	i	i	i	i	i	nt
COc1ccccc1CNS(=O)(=O)c1ccc2c(c1)CCCN2C(C)=O	i	12	i	i	nt	i	i
COc1cc(NC(=O)C2CCCN2S(=O)(=O)c2ccc3c(c2)CC(C)N3C(C)=O)cc(OC)c1 (configuration not stated)	i	8.5	i	i	nt	i	i
COCCOCCn1c(CCCO)nc2ccccc21	i	i	i	i	i	i	nt
Cn1c(O)c(N=NC(=N)N)c2ccccc21	i	i	i	i	i	i	nt
C/C(=N\Nc1ccccn1)c1cccs1	i	21	i	i	i	i	i
COCCn1c(SCC(=O)NNC(=O)c2ccccc2)nc2ccccc2c1=O	i	11	i	i	i	i	i
Cc1ccc(S(=O)(=O)NCCC(=O)N2CCN(S(=O)(=O)c3ccccc3)CC2)cc1C	i	i	nt	i	nt	i	nt
CC1=CN2C(=N)/C(=C/c3ccco3)C(=O)N=C2S1	i	i	i	i	i	i	nt
CCc1noc(C)c1C(=O)N1CCCC(N2CCN(c3cccc(Cl)c3)CC2)C1 (configuration not stated)	i	i	i	i	nt	i	nt
Cc1ccc(C)c(NC(=S)N/N=C/C(C)c2ccccc2)c1 (configuration not stated)	i	15	i	i	i	i	i
COc1cccc(NC(=O)C(c2ccccc2)N2CCN(c3ccccn3)CC2)c1 (configuration not stated)	i	i	i	i	i	i	nt
CN(C)N1C(=O)CC(N2CCCC2)C1=O (configuration not stated)	i	11	i	i	i	i	i
O=C(COC(=O)c1cccc(-n2cnnn2)c1)c1ccccc1	i	i	i	i	nt	i	nt
Cc1ccc(C(=O)CCC(=O)N2CCN(c3ccccc3O)CC2)cc1	i	11	nt	i	nt	i	i
O=c1c2ccccc2sn1-c1cccc(Cl)c1	nt	i	nt	i	nt	nt	i
O=C(NCCS(=O)(=O)NC1CCCCC1)c1ccc2c(c1)OCO2	i	7.1	nt	i	nt	i	i
c1ccc(CNc2ccc3c(c2)ncn3C2CCCCC2)nc1	i	i	i	i	i	i	nt
CCCCNC(=O)COC(=O)CCC(=O)c1ccc(F)cc1	i	i	i	i	i	i	i
O=C(NNc1nc2ccccc2s1)c1ccc(F)cc1	i	5.8	i	i	i	i	i
Nc1ccc(S(N)(=O)=O)cc1	i	i	nt	i	i	i	nt
COc1ccc(NS(=O)(=O)c2c(C)cc(C)cc2C)cc1	i	i	i	i	i	i	nt
O=C1NC(=S)N/C1=C/c1cccc2ccccc12	i	9.1	i	i	nt	i	i
N#Cc1cccc(C(=O)OCC(=O)N2CCCc3ccccc32)c1	i	9.2	nt	i	nt	i	i
SMILES	Yeast superoxide	V-ATPase pH	pCIP destab	H9c2 protect	HSV augment	beta cell repl	V-ATPase pH SP
Cc1cc(C)c(S(=O)(=O)NC2CC3CCC2C3)c(C)c1 (configuration not stated)	i	i	i	i	nt	i	nt
CSc1ncccc1C(=O)N1CCN(S(=O)(=O)c2ccc3ccccc3c2)CC1	i	10	nt	i	nt	i	i
CCOC(=O)C1C(C(=O)OC)=C(c2ccc(OC)cc2)c2ccc(OC)cc2N1S(=O)(=O)C(F)(F)F (configuration not stated)	i	8.0	nt	i	nt	nt	i
COc1ccc(C(=O)C2CCCN(C(=O)C3=CCCC3)C2)cc1OC (configuration not stated)	i	10	i	i	i	i	i
CCOc1ccc(C2C(C#N)=C(N)SC(N)=C2C#N)c(OCC)c1	i	12	i	i	i	i	i
COc1cc(-c2nc3ccccn3c2/N=C/c2cc(OC)c(O)cc2Cl)ccc1O	i	i	i	i	i	i	nt
Cc1nc2c(-c3ccc(F)cc3)c(C)nn2c(C)c1CCC(=O)N1CCN(c2ccccc2)CC1	i	12	i	i	i	i	i
O=C(CSc1ncnc2c1oc1ccccc12)Nc1nccs1	i	i	i	i	nt	i	nt
O=c1[nH]nc(CNc2ccc(OC(F)(F)F)cc2)c2ccccc12	i	i	i	i	i	i	nt
COc1ccccc1C(=O)NCCC(=O)NCCC12CC3CC(CC(C3)C1)C2	i	11	i	i	nt	i	i
CCN1C(=O)CC(N2CCOCC2)C1=O (configuration not stated)	i	i	i	i	i	i	nt
Cc1cc(C(C)(C)C)cc(S(=O)(=O)Nc2ccc(O)c(C(=O)O)c2)c1C	i	i	i	i	i	i	nt
O=C1C2C3C=CC(C3)C2C(=O)N1c1nccs1 (configuration not stated)	i	9.4	i	i	i	i	i
CCOC(=O)Cn1c(-c2ccccc2)nc2ccccc2c1=O	i	i	i	i	i	i	i
CCOC(=O)N1CCN(S(=O)(=O)c2ccc(C(=O)Nc3nnc(CC)o3)cc2)CC1	i	i	i	i	i	i	nt
Cc1ccc(C)c(S(=O)(=O)N2CCN(C(=O)[C@H](Cc3ccccc3)NC(=O)c3ccco3)CC2)c1	i	i	nt	i	nt	i	nt
Cn1c(=O)c2cc(NC(=O)CCc3cccnc3)ccc2n1Cc1ccc(F)cc1	nt	nt	nt	i	nt	nt	nt
O=C(Nc1nc(-c2ccccn2)cs1)C1CC1	i	i	i	i	i	i	nt
CCNC(=O)C1(C)CCCN(C(=O)c2nc(C)oc2C)C1 (configuration not stated)	nt	nt	nt	i	nt	nt	nt
CN1CCCC(OC(=O)c2ccccc2F)C1 (configuration not stated)	i	9.4	i	i	nt	i	i
c1ccc(CCNC2=NCCCS2)cc1	i	i	i	i	i	i	i
CCN(c1ccccc1)S(=O)(=O)c1ccc(C(=O)Nc2nnc(COC)o2)cc1	i	i	i	i	i	i	nt
COc1ccc(-c2noc(CNC(=O)CCN3C(=O)[C@H]4CC=CC[C@H]4C3=O)n2)cc1	i	i	i	i	nt	i	nt
Cc1ccccc1C(=O)NC(=S)Nc1ccc(S(=O)(=O)N2CCOCC2)cc1	i	9.5	i	i	i	i	i
Cc1csc2c(SCC(=O)NNC(=O)C(Cl)Cl)ncnc12	i	12.0	i	i	i	i	i
O=C(Cc1n[nH]c(=O)c2ccccc12)NC(c1ccccc1)c1ccccc1	i	i	i	i	i	i	nt
COC(=O)c1cc(Br)c(=O)n(-c2cc(C)on2)c1	i	8.0	i	i	i	i	i
Cc1ccc(C(=O)Nc2nccc(-c3cccs3)n2)cc1	i	8.5	i	i	i	i	i
CCOc1cc(/C=C(\C#N)C(=O)Nc2ccccc2C(=O)O)ccc1OC(=O)c1ccc(C)cc1	i	i	i	i	nt	nt	nt
COCCn1c(=O)[nH]c2cc(C(=O)N3CCN(c4ccccc4OC)CC3)ccc2c1=O	i	10	i	i	i	i	i

Screens: PubChem BioAssay, several laboratories
